Compound activity (PubChem)
ATXN2 expr inh = reduces ATXN2 reporter expression in HEK-293 cells. AID 1745845. 0.72% of 360,000 active. Potency, µM (titrated, usually from 57 µM), for the others: at the top dose activity change, negative = inhibition, most hits filed as inhibitors. HEK-293 ATXN2-luciferase reporter, luminescence, 24 h; note: potency is the fitted concentration of half-maximal effect; % is set by controls: 0 for no effect and ±100 for the full control effect; nearly all actives have a fitted effect of over 55% in size
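ATXN2-luciferase reporter cells (luciferase flanked by upstream and downstream ATXN2 gene portions) were treated 24 h at 37 °C with compounds at up to 57 uM. SteadyGlo luminescence gave expression; GF-AFC fluorescence gave viability.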
USP1-UAF1 inh = inhibitors of human USP1/UAF1 deubiquitinase. O94782. recombinant USP1/UAF1, Ub-Rhodamine cleavage fluorescence. Potency, µM (titrated, usually from 57.1 µM), for the others: at the highest dose activity change, negative = inhibition, hits mostly inhibitors. 0.23% of 390,000 active; note: potency is the fitted concentration of half-maximal effect; % is set by controls: 0 for no effect and ±100 for the full control effect; nearly all actives have a fitted effect of over 60% in size
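1 nM enzyme complex + cpd, 15 min RT; start with Ub-Rho 150nM final; kinetic fluorescence ex 480/em 540, 6 reads q60 s. Buffer 50mM HEPES pH 7.8, 0.5mM EDTA, 0.1 mg/ml BSA, 1mM TCEP, 0.01% Tween-20.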
USP2a inh = inhibitors of human ubiquitin-specific protease USP2a. O75604. USP2 core, Ub-CHOP2 coupled fluorogenic reporter, 485/531. Potency, µM (doses to about 38.3 µM), for inactives: at the top dose activity change, negative = inhibition, actives largely listed as inhibitors. 0.01% of 330,000 active. AID 463254;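 note: potency is the fitted concentration of half-maximal effect; plate controls were DMSO wells for no effect and full inhibition by NEM control for full effect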
Target sequence (O75604 whole entry, looked up): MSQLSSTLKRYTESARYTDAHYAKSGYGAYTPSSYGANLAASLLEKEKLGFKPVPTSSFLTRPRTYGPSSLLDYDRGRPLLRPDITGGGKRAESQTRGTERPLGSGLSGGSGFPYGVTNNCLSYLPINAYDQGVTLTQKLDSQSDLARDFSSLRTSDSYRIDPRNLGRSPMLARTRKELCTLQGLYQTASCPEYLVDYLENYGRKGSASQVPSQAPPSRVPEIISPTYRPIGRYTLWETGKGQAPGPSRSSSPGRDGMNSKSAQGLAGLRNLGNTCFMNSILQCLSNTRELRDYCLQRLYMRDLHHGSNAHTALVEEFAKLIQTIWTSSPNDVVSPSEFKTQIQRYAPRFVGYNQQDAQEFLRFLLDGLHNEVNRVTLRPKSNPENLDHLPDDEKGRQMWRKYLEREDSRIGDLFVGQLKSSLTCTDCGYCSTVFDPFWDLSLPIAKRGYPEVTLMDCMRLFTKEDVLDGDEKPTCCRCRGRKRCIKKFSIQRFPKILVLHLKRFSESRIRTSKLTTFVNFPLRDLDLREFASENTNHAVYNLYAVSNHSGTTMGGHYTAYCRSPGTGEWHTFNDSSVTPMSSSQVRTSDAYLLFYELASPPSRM
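USP2 core (10nM final) preincubated 30min RT with compound in 20mM Tris-HCl pH 8.0, 2mM CaCl2, 2mM beta-mercaptoethanol, 0.05% CHAPS; 25nM Ub-CHOP2 plus 25nM reporter substrate added, fluorescence (Ex485/Em531) read after 60min.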
IL-1B inflam inh = inflammasome signaling inhibition, IL-1 beta readout; THP-1 LPS/ATP IL-1B secretion, AlphaLISA, 16 h; active compounds read low; activity change, % at 57.5 µM; 4.7% of 360,000 active; AID 743279; in the data active = activity change below about -50%; inconclusive = mostly about -30% to -49%; note: % is set by controls: 0 for no effect and ±100 for the full control effect
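THP-1 cells pretreated 1 hr with compounds (up to 57.5 uM final), then stimulated with LPS (250 ng/mL final) plus ATP (1.25 mM final); secreted IL-1B measured by AlphaLISA after 16 hr, decreased signal indicating inhibition.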
S2 tox = viability counter-screen for ATXN expression inhibitors | S2 cells (HEK-293 line with an ATXN2-luciferase reporter) viability, CellTiter-Fluor protease fluorescence, 24 h | Potency, µM (highest dose often 56.7 µM), hits mostly cytotoxic | 0.49% of 400,000 active | AID 651635; note: potency is the fitted concentration of half-maximal effect; nearly all actives have a fitted effect of over 40% in size
Numbers without * were called inactive; i = inactive; ? = inconclusive; / = no result given; [ ] = another dose, or the depositor's remark. Shown are actives, neighbours in structure and some others; about 4.8% of the full set was active somewhere. Unless noted, calls come from the whole dose curve; as a rule, active = well fitted curve in the direction sought with a large enough effect; inconclusive = small, poorly fitted or top-dose-only effect, or another doubt; inactive = no such curve, though single readings can be large; an effect the other way counts as inactive or inconclusive.

SMILES	ATXN2 expr inh	USP1-UAF1 inh	USP2a inh	IL-1B inflam inh	S2 tox
Cc1c(C(=O)NCC2COCCO2)cnn1-c1ncc2c(n1)-c1ccccc1CC2 (stereo not drawn)	/	/	/	/	i
COC(=O)c1ccccc1NC(=O)Cn1c(=O)n(CCCC(=O)NCc2ccccc2Cl)c(=O)c2ccccc21	16%	-10%	/	/	i
Cc1cc(C)c(NS(=O)(=O)c2cccc3cccnc23)c(C)c1	-25%[11.3 µM]	-10%	0%	12	i
COc1cc(CNCc2cc3ccc(F)cc3nc2N2CCOCC2)cc(OC)c1OC	/	/	/	/	i
COC(=O)N1C(=O)[C@@](c2ccccc2)(C2CCCCC2)N1C(=O)OC	?	-9%	1%	-103*	20µM*
Cc1c(C(=O)N(CCc2ccccc2)Cc2ccccc2)cccc1[N+](=O)[O-]	?	-11%	-7%	-82*	i
Nc1n[nH]c(N)c1N=Nc1ccc(F)cc1	/	-8%	-5%	-28	i
OCCCCNCc1cc(Br)ccc1OCc1ccccc1	/	-16%	0%	?	i
O=C1NC[C@H](Cc2ccccc2)N(C[C@@H]2CCCN2C[C@H](Cc2ccccc2)N2C[C@H](Cc3ccccc3)N(CCc3ccccc3)C(=O)C2=O)C1=O	?	/	/	-70*	?
CCOC(=O)Cn1nnnc1CN(Cc1ccccc1)Cc1cc2cc(CC)ccc2[nH]c1=O	-13%	-8%	0%	-91*	i
O=C(c1ccc(Nc2nccc(-c3cc4ccccc4s3)n2)cc1)N1CCC(N2CCCC2)CC1	19µM*	/	/	/	/
CC(NCc1cc(Br)ccc1OCC(N)=O)C12CC3CC(CC(C3)C1)C2 (stereo not drawn)	/	-22%	0%	-61*	?
CC(=O)Nc1ccc(Nc2nc(-c3cc4ccccc4oc3=O)cs2)cc1	-5%	?	9%	-22	i
CCCC(=O)Nc1nnc(SCc2cc(=O)c3cc(C)ccc3[nH]2)s1	-3%	9%	/	/	i
O=C(C1CCN(S(=O)(=O)c2cccc3nonc23)CC1)N1CCN(c2ccc(F)cc2)CC1	-25%	-7%	/	/	i
COCCN1C(=O)CCC1(C)C(=O)Nc1ccc2c(c1)OCCO2 (stereo not drawn)	5%	/	/	-20	i
Cc1cccc(CNC(=O)c2cnn(-c3nccc(-c4ccccc4F)n3)c2C)n1	/	/	/	/	i
CCCS(=O)(=O)NC(=O)C1(C)CCCN(C(=O)c2ccccc2F)C1 (stereo not drawn)	7%	/	/	-71*	i
CC1CCN(S(=O)(=O)c2cccc(C(=O)Nc3ccccc3)c2)CC1	-14%	-9%	-1%	-54*	i
CCCCN(C=O)c1c(CC)nc2c(OCc3ccc(C(F)(F)F)cc3)cccn12	?	/	/	-65*	?
CCOC(=O)N1CCN(C(=O)CCl)CC1	-9%	6%	0%	-92*	i
O=C1CC(c2cccc(O)c2)Oc2ccccc21 (stereo not drawn)	39%	1%	1%	-83*	i
O=C(O)COc1ccc(/C=C/c2nc(-c3ccccc3O)n[nH]2)cc1	/	-20%	1%	2	i
O=C(NCC1CCN(Cc2cccc(Cl)c2)CC1)Nc1cc(Cl)ccc1Cl	?	-2%	/	/	?
Cc1nn(C(C)C(=O)NCc2ccco2)c(C)c1[N+](=O)[O-] (stereo not drawn)	/	-23%	16%	0	?
O=C(c1ccco1)N1CCCN(Cc2cn[nH]c2-c2ccc(-c3ccccc3)cc2)CC1	21%	-26%	-6%	-82*	i
C1=CC2c3ccccc3NC(c3ccncc3)C2C1 (stereo not drawn)	17%	?	-8%	-107*	?
COC(=O)CNC(=O)COC(=O)/C=C/c1cccs1	-7%	-16%	-1%	?	i
CC(C)Cc1ccc(CN2CCCC(NC(=O)CCn3cnnn3)C2)cc1 (stereo not drawn)	2%	4%	-5%	-60*	i
